This is part of a sample that, as a whole, favours compounds with a hit. Of some 83,000 tested, about 20% had one in any assay.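 Treatment: one concentration, 48 hours, 96-well format. Scoring: percent growth, with anything below 10 considered active.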 Unmarked numbers belong to inactive results. Activity calls are given as the source filed them.
How the values were obtained:
Test in all cases: NCI-60 one-dose screen, 48 h (100 = growth as untreated, 0 = no growth, -100 = all killed)
Conditions in all cases: 10 µM unless noted
T-47D breast = tested on: T-47D breast
BT-549 breast = tested on: BT-549 breast
MDA-MB-435 melanoma = tested on: MDA-MB-435 melanoma
SW-620 colon = tested on: SW-620 colon
MCF7 breast = tested on: MCF7 breast
HCT-116 colon = tested on: HCT-116 colon
HCC-2998 colon = tested on: HCC-2998 colon
KM12 colon = tested on: KM12 colon

SMILES | growth (T-47D breast) | growth (BT-549 breast) | growth (MDA-MB-435 melanoma) | growth (SW-620 colon) | growth (MCF7 breast) | growth (HCT-116 colon) | growth (HCC-2998 colon) | growth (KM12 colon)
COc1ccc(N)c(N)c1 | 92.6% | 88% | 101% | 109% | 60.2% | 96.1% | 92.7% | 101%
COc1ccc(OC)c(/C=C/C(=O)N/N=C/c2ccc(Cl)cc2)c1 | 29.5% | 63.5% | -32.4% (active) | 19.9% | 8.93% (active) | 5.72% (active) | 2.34% (active) | 18%
C/C(=N/NC(N)=S)c1sc(Nc2cccc(Cl)c2)nc1C | 30.9% | 84.1% | 84.5% | 81.8% | 76.1% | 74.4% | 107% | 87.8%
O=C(/C=C/c1sc(Cl)nc1Cl)c1ccccc1 | 98.3% | 107% | 99.4% | 33% | 32.8% | 34% | 49.3% | 85.7%
COc1cc(/C=C2\C(=O)Nc3ccc(Br)cc32)cc(OC)c1OC | 53.2% | 58.3% | 21.2% | 36.1% | 24.2% | 37.3% | 67.6% | 47.8%
c1ccc(-c2nc3nonc3nc2-c2ccccc2)cc1 | 61.6% | 56.2% | 43.1% | 82.3% | 60.9% | 62.5% | 95.4% | 74.4%
O=C1CN(CCN2CC(=O)N(Cc3ccccc3)C(=O)C2)CC(=O)N1Cc1ccccc1 | 99% | 104% | 106% | 96.8% | 94.7% | 98.6% | 121% | 103%
O=CN(SSN(C=O)C1CCCCC1)C1CCCCC1 | 79.2% | 137% | 110% | 92.3% | 102% | 85.9% | 116% | 104%
O=C(Cc1ccc(F)c(Cl)c1)Nc1cc(C2(C(F)(F)F)CC2)nn1CC1CCCCC1 | -0.285% (active) | 5.11% (active) | 3.02% (active) | 12.6% | -0.278% (active) | 5.8% (active) | 14.9% | 0.921% (active)
O=c1c2cc(F)ccc2sc2c(N3CCNCC3)nc3ccccc3c12 | 27.9% | 90.8% | -87.1% (active) | -87.1% (active) | -74.1% (active) | -46.3% (active) | -92.1% (active) | -82.4% (active)
COc1cc(CCCO)c(OC)c(OC)c1OC | 99.4% | 107% | 102% | 105% | 104% | 106% | 103% | 105%
Cc1cc(O)c(C2=NN(c3ccc(S(N)(=O)=O)cc3)C(/C=C/c3ccccc3)C2)cc1Cl (stereo not drawn) | 25.7% | 52.4% | 47.4% | 51.9% | 33.8% | 10.6% | 50.5% | 57.6%
COc1ccc(CNC(=O)C(=O)[C@H](Cc2ccccc2)NC(=O)c2[nH]c3ccccc3c(=O)c2C)cc1 | 101% | 115% | 100% | 97.3% | 94.3% | 101% | 110% | 101%
Cc1c(C(=O)N[C@@H](Cc2ccccc2)C(=O)C(=O)NCc2ccc(F)cc2)[nH]c2ccccc2c1=O | 103% | 110% | 101% | 97.5% | 91.2% | 99.9% | 93.8% | 101%
CS(=O)(=O)Nc1cc(-c2ccc3ncnc(Nc4cccc(Cl)c4F)c3c2)cnc1Cl | -4.02% (active) | 17.9% | 46.2% | 46.3% | 11% | 46.7% | 45.3% | 69.3%
O=C1c2cccc3cccc(c23)C(=O)N1Nc1nc(NC2CCCCC2)nc(N2CCOCC2)n1 | 88.4% | 110% | 103% | 98.1% | 89.3% | 93.6% | 111% | 98.9%
O=C(/C=C/c1sc(Cl)nc1Cl)c1ccc(Br)cc1 | 91.1% | 97.3% | 98.4% | 47.7% | 27.9% | 57.4% | 52.1% | 77.2%
O=C(COc1ccc(/C=C2\Cc3ccc(Cl)cc3C2=O)cc1)Nc1nc2ccccc2s1 | 101% | 124% | 113% | 112% | 103% | 102% | 115% | 117%
O=S(=O)(NCCCNc1cc(-c2c(-c3cccc(O)c3)nc3sccn23)ccn1)c1cccc2ccccc12 | 8.57% (active) | 25.5% | 35.6% | 47.1% | 35.4% | 33.1% | 59.2% | 34.8%
NC(=O)Nc1ccc2ncnc(Nc3ccc(Cl)cc3)c2c1 | 61.6% | 92.4% | 97.8% | 99.1% | 86.5% | 96.4% | 97.9% | 98.5%
COc1ccc2sc3c(NCCO)nc4ccccc4c3c(=O)c2c1 | 88.5% | 100% | 106% | 101% | 47% | 92.7% | 115% | 89%
O=[N+]([O-])c1ccc(Oc2nc(Nc3ccc(O[C@H]4CO[C@H]5[C@@H]4OC[C@@H]5O)c(Cl)c3)ncc2F)c(Cl)c1 | 11.9% | 31.8% | 10.9% | 35.7% | 21.2% | 25% | 69.3% | 11.2%
Nc1nc(Cl)cc(=O)n1Cc1ccccc1 | 83.4% | 102% | 92.6% | 105% | 98.1% | 95.2% | 89.4% | 101%
CN1C(=C2C(=O)OC(C)(C)OC2=O)CCC1C(=O)NCc1ccc(Cl)cc1Cl (stereo not drawn) | 97.4% | 107% | 109% | 104% | 98.3% | 88.3% | 96.5% | 98.5%
CN(C)CCN1CCN(c2ncccc2C2Nc3ccccc3-n3cccc32)CC1 (stereo not drawn) | 90.1% | 92.3% | 101% | 97.8% | 101% | 105% | 114% | 105%
Cc1ncc(C(=O)Nc2ccc(CN3CCN(C)CC3)c(C(F)(F)F)c2)cc1C#Cc1ccc(N)nc1 | 18.6% | 15.3% | -59% (active) | -2.48% (active) | 4.46% (active) | -31.3% (active) | 25.5% | 2.86% (active)
